# “And” between values parts separate entries of the source, which are not always exact repeats. Identical values can stand only once. About 79,000 compounds went through this panel and 15% of them were active in at least one assay; those are over-represented in the sample as a whole. The source made the active and inactive calls. Cut-off read from the data, not from the text of the source: active = growth inhibition above about 70%; inactive = the rest.
# Assay: NCI Yeast Anticancer Drug Screen. Data for the mec2-1 strain (AID 157)
# Settings: S. cerevisiae mec2-1 strain, stronger effect = higher value; at 50.0 µM unless noted
# Procedure, shortened: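 mec2-1 yeast strain, carrying an alteration in DNA damage repair or cell cycle control, was exposed to compounds; growth inhibition was measured relative to vehicle-treated controls.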
row,SMILES,growth inhibition
1,CCOC(=O)c1cc(C(O)C(O)C(O)CO)oc1C (stereo not given),2.1% (inactive)
2,CN=Nc1c(O)[nH]c2ccc(C)cc12,0.2% (inactive)
3,O/N=C/c1ccc(O)cc1,-21.1% (inactive)
4,CCCCCC=C(C(=O)OCC)C(=O)OCC,-1.7% (inactive)
5,O=C(O)CCC(=O)c1ccc(F)cc1,-13.7% (inactive)
6,C[C@H]1/C(=C/C(=O)OCCN(C)C)CC[C@H]2[C@H]1C(=O)C[C@H]1C(C)(C)[C@@H](O)CC[C@]21C,-1.75% (inactive)
7,Cc1cc(C)c([N+](=O)[O-])cc1N,15.1% (inactive)
8,CC(=O)c1ccc2c(c1)NC(=O)CC(C)N2 (stereo not given),-1.25% (inactive)
9,O=C(NCCCl)NC1C(O)OC(CO)C(O)C1O (stereo not given),96% (active)
10,NC(N)=N/N=C(\c1ccc(C(F)(F)F)cc1)c1ccc(Cl)c(Cl)c1,99.5% (active)
11,CCC(C)C(C#N)(CCN(CC)CC)c1ccccc1 (stereo not given),12.6% (inactive)
12,COCc1ccccc1-n1nccc1S(C)=O (stereo not given),25.4% (inactive)
13,CC(=O)OC[C@H](O)[C@@]1(O)CC[C@H]2[C@@H]3CCC4=CC(=O)C=C[C@]4(C)[C@H]3[C@@H](O)C[C@@]21C,14.9% (inactive)
14,NC(CSCCB(O)O)C(=O)O (stereo not given),-15.2% (inactive)
15,[N-]=[N+]=Nc1ccc2nc(N)nc(N)c2c1,5.7% (inactive)
16,Cc1ccc(S(=O)(=O)c2ccccc2)cc1,-15.6% (inactive) and -0.95% (inactive)
17,Cc1cccc(Nc2nc(C)nc3[nH]cc(-c4ccccc4)c23)c1,-12.6% (inactive)
18,CCOC(=O)C(CCc1ccccc1)(NC(C)=O)C(=O)OCC,-7.8% (inactive)
19,COC(=O)CC(NC(=O)OCc1ccccc1)C(=O)NCC(=O)Oc1ccc([N+](=O)[O-])cc1 (stereo not given),11.8% (inactive)
20,C[N+](C)(C)CC1CCC/C1=N\OC(=O)c1ccccc1 (stereo not given),1.85% (inactive)

row,SMILES,growth inhibition
1,COc1ccc(C2=C(c3ccccc3)C(=O)C3(c4ccccc4)CC23c2ccc(OC)cc2)cc1 (stereo not given),17.6% (inactive)
2,CC(C)(Nc1ccccc1)C(=O)OC(C)(C)C(=O)Nc1ccccc1,-25.5% (inactive)
3,c1cc2c(cc1C1=NNC(c3ccc4c(c3)OCO4)=NN1)OCO2,10.2% (inactive)
4,Nc1ccc2ncc(Nc3ccc(F)cc3)nc2c1,-22.6% (inactive)
5,COc1cc(OC)c(C2SCC(=O)N2c2nnc(C(F)(F)F)s2)cc1OC (stereo not given),13.8% (inactive)
6,COc1ccc2ncccc2c1[N+](=O)[O-],-44.3% (inactive)
7,CC(=O)c1cccc(NC(=O)Oc2cc(=O)oc3ccccc23)c1,19.3% (inactive)
8,O=C1C(=O)c2ccccc2C(O)=C1C1CCCCC1,2.15% (inactive)
9,COc1ccccc1C(=O)N/N=C/c1cccc([N+](=O)[O-])c1,3.1% (inactive)
10,C=C(c1ccccc1)C1ON(C)CCc2cc(OC)c(OC)cc21 (stereo not given),15.4% (inactive)
11,CC(=O)Nc1cccc(Br)c1,-23.6% (inactive)
12,CC(=O)C12C[C@](C#N)(N3CCCCCC3)C1C=Cc1ccccc12 (stereo not given in full),-29.6% (inactive)
13,CCOC(=O)O/C(=C\c1ccc(OC)cc1)c1c(OC(=O)OCC)n(C(=O)OCC)c2ccccc12,-4.3% (inactive)
14,CC/C=C/C(CC)(C(=O)OCC)C(=O)OCC,-15.8% (inactive)
15,CCCCCCC(=O)OCC(=O)c1ccc(Br)cc1,28.2% (inactive)
16,CCC(C)(CC)c1ccc(C)cc1OC,8.15% (inactive)
17,COCCN=Cc1ccc(N(C)C)cc1,-4.8% (inactive)
18,O=C(C1=CCCCC1)c1ccc(-c2ccccc2)cc1,11.2% (inactive)
19,CCOC(=O)CCC(NC(=O)OCc1ccccc1)C(=O)NNC(=O)OC(C)(C)C (stereo not given),22% (inactive)
20,CC(=O)[CH-]C(=O)c1ccccc1.CC(=O)[CH-]C(=O)c1ccccc1.CC1(C)OCC(C2OC3OC(C)(C)OC3C2[O-])O1.CC1(C)OCC(C2OC3OC(C)(C)OC3C2[O-])O1.[Ti+4] (stereo not given),5.65% (inactive)

# Assay: NCI Yeast Anticancer Drug Screen. Data for the sgs1 mgt1 strain (AID 161);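 note: 0% = growth of cultures given vehicle only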
# Settings: S. cerevisiae sgs1 mgt1 strain, stronger effect = higher value; at 50.0 µM unless noted
# Procedure, shortened: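 Growth of a repair-deficient yeast mutant was monitored after compound treatment and expressed as inhibition relative to vehicle-treated cultures.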
row,SMILES,growth inhibition
1,CCOC(=O)c1cc(C(O)C(O)C(O)CO)oc1C (stereo not given),-6.45% (inactive)
2,CN=Nc1c(O)[nH]c2ccc(C)cc12,-8.3% (inactive)
3,O/N=C/c1ccc(O)cc1,-14.4% (inactive)
4,CCCCCC=C(C(=O)OCC)C(=O)OCC,-4.15% (inactive)
5,O=C(O)CCC(=O)c1ccc(F)cc1,-13.6% (inactive)
6,C[C@H]1/C(=C/C(=O)OCCN(C)C)CC[C@H]2[C@H]1C(=O)C[C@H]1C(C)(C)[C@@H](O)CC[C@]21C,-0.55% (inactive)
7,Cc1cc(C)c([N+](=O)[O-])cc1N,26.6% (inactive)
8,CC(=O)c1ccc2c(c1)NC(=O)CC(C)N2 (stereo not given),11.9% (inactive)
9,O=C(NCCCl)NC1C(O)OC(CO)C(O)C1O (stereo not given),93.8% (active)
10,NC(N)=N/N=C(\c1ccc(C(F)(F)F)cc1)c1ccc(Cl)c(Cl)c1,99.7% (active)
11,CCC(C)C(C#N)(CCN(CC)CC)c1ccccc1 (stereo not given),28.4% (inactive)
12,COCc1ccccc1-n1nccc1S(C)=O (stereo not given),1.8% (inactive)
13,CC(=O)OC[C@H](O)[C@@]1(O)CC[C@H]2[C@@H]3CCC4=CC(=O)C=C[C@]4(C)[C@H]3[C@@H](O)C[C@@]21C,23.9% (inactive)
14,NC(CSCCB(O)O)C(=O)O (stereo not given),-6.5% (inactive)
15,[N-]=[N+]=Nc1ccc2nc(N)nc(N)c2c1,2.85% (inactive)
16,Cc1ccc(S(=O)(=O)c2ccccc2)cc1,-22.5% (inactive) and 23% (inactive)
17,Cc1cccc(Nc2nc(C)nc3[nH]cc(-c4ccccc4)c23)c1,-10.9% (inactive)
18,CCOC(=O)C(CCc1ccccc1)(NC(C)=O)C(=O)OCC,12.3% (inactive)
19,COC(=O)CC(NC(=O)OCc1ccccc1)C(=O)NCC(=O)Oc1ccc([N+](=O)[O-])cc1 (stereo not given),12.2% (inactive)
20,C[N+](C)(C)CC1CCC/C1=N\OC(=O)c1ccccc1 (stereo not given),11.8% (inactive)

row,SMILES,growth inhibition
1,COc1ccc(C2=C(c3ccccc3)C(=O)C3(c4ccccc4)CC23c2ccc(OC)cc2)cc1 (stereo not given),15.5% (inactive)
2,CC(C)(Nc1ccccc1)C(=O)OC(C)(C)C(=O)Nc1ccccc1,-12.4% (inactive)
3,c1cc2c(cc1C1=NNC(c3ccc4c(c3)OCO4)=NN1)OCO2,-7.45% (inactive)
4,Nc1ccc2ncc(Nc3ccc(F)cc3)nc2c1,25.1% (inactive)
5,COc1cc(OC)c(C2SCC(=O)N2c2nnc(C(F)(F)F)s2)cc1OC (stereo not given),5.15% (inactive)
6,COc1ccc2ncccc2c1[N+](=O)[O-],-5.8% (inactive)
7,CC(=O)c1cccc(NC(=O)Oc2cc(=O)oc3ccccc23)c1,12.4% (inactive)
8,O=C1C(=O)c2ccccc2C(O)=C1C1CCCCC1,24.3% (inactive)
9,COc1ccccc1C(=O)N/N=C/c1cccc([N+](=O)[O-])c1,13.7% (inactive)
10,C=C(c1ccccc1)C1ON(C)CCc2cc(OC)c(OC)cc21 (stereo not given),14.3% (inactive)
11,CC(=O)Nc1cccc(Br)c1,-18.1% (inactive)
12,CC(=O)C12C[C@](C#N)(N3CCCCCC3)C1C=Cc1ccccc12 (stereo not given in full),-46.1% (inactive)
13,CCOC(=O)O/C(=C\c1ccc(OC)cc1)c1c(OC(=O)OCC)n(C(=O)OCC)c2ccccc12,7% (inactive)
14,CC/C=C/C(CC)(C(=O)OCC)C(=O)OCC,-6.7% (inactive)
15,CCCCCCC(=O)OCC(=O)c1ccc(Br)cc1,15.2% (inactive)
16,CCC(C)(CC)c1ccc(C)cc1OC,-7.1% (inactive)
17,COCCN=Cc1ccc(N(C)C)cc1,-3.05% (inactive)
18,O=C(C1=CCCCC1)c1ccc(-c2ccccc2)cc1,2.25% (inactive)
19,CCOC(=O)CCC(NC(=O)OCc1ccccc1)C(=O)NNC(=O)OC(C)(C)C (stereo not given),36.5% (inactive)
20,CC(=O)[CH-]C(=O)c1ccccc1.CC(=O)[CH-]C(=O)c1ccccc1.CC1(C)OCC(C2OC3OC(C)(C)OC3C2[O-])O1.CC1(C)OCC(C2OC3OC(C)(C)OC3C2[O-])O1.[Ti+4] (stereo not given),14.8% (inactive)

# — PubChem BioAssay (NCI)
